Results filed as inconclusive are left out. Entries that show only a call come without a potency. Activity calls are given as the source filed them. The call rests on the fitted dose curve; in most records, active means well fitted inhibition curve with a large enough effect in the signal ratio in the repeat runs, with a control signal flat; inconclusive means weak or mixed curves, or effect the other way; inactive means flat fitted curve, though single readings scatter; the % refers to the signal ratio.
The compounds below were run against D(2) dopamine receptor (Homo sapiens) (UniProt P14416) (assay: Dopamine D2 receptor (DRD2) small molecule antagonists, cell-based qHTS assay (AID 1963595)). Settings: HEK293-DRD2 cAMP HTRF antagonist mode; series mostly up to 92.4 µM.
Procedure, shortened: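 Stable D2 receptor HEK293 line, 24 h after seeding. Compound preincubated 10 min, then quinpirole (12 nM) with forskolin analogue NKH477 (200 nM), 30 min, room temperature. Detection by time-resolved FRET of cAMP.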
Potency means the concentration at half of the fitted maximal effect.

Sequence of D(2) dopamine receptor (Homo sapiens) (P14416 whole entry, looked up): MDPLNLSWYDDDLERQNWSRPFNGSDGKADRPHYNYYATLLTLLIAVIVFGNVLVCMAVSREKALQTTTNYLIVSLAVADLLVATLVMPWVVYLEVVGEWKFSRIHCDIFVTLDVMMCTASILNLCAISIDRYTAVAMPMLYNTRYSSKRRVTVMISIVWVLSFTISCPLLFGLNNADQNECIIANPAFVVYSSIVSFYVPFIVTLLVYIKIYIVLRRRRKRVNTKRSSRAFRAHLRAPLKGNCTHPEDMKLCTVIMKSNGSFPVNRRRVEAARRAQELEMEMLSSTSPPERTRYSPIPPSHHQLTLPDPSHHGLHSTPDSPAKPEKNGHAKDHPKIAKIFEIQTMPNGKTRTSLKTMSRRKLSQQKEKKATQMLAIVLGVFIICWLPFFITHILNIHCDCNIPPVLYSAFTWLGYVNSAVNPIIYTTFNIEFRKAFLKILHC

| Compound | activity change, negative = inhibition | Potency |
| --- | --- | --- |
| C=CC(=C)CC/C=C(\C)CCC=C(C)C | -0.805% [at 18.9 µM] (inactive) | – |
| C[C@H](CCC(=O)O)[C@H]1CC[C@H]2[C@@H]3[C@H](O)C[C@@H]4C[C@H](O)CC[C@]4(C)[C@H]3C[C@H](O)[C@]12C | – | inactive |
| CC(C)C[P+](C)(CC(C)C)CC(C)C | – | inactive |
| CCCCCCCCCCCCCCCCCCN(C)C | – | inactive |
| CC(=O)Nc1cccc(C)c1 | – | inactive |
| O=C(NCCN1CCOCC1)c1ccc(Cl)cc1 | – | inactive |
| CCCCCCCCCCCCCOP(=O)(O)O | – | inactive |
| CCCC(C)C | – | inactive |
| O=C(NS(=O)(=O)/C=C/c1ccccc1)c1ccc(F)cc1Cl | – | inactive |
| CCOC(=O)CCCCCCCCC(=O)OCC | – | inactive |
| CC(C)OC(=O)C(C(=O)OC(C)C)=C1SC=CS1 | – | inactive |
| O=C(CN1CCN(Cc2ccc3c(c2)OCO3)CC1)N1c2ccccc2Sc2ccccc21 | – | inactive |
| CC(=O)Oc1ccc(C(C)=O)cc1 | – | inactive |
| Cc1ccc(C(=O)Oc2ccc(C(O)CNC(C)(C)C)cc2OC(=O)c2ccc(C)cc2)cc1 (centres undefined) | – | 0.841 µM (active) |
| Oc1ccc(Cl)c2cccnc12 | – | inactive |
| CC(=O)OC(C)c1ccccc1 (centres undefined) | – | inactive |
| O=S(=O)(Cl)c1c(Cl)cccc1Cl | – | inactive |

| Compound | activity change, negative = inhibition | Potency |
| --- | --- | --- |
| CCOC(=O)CC1(C)OCC(C)O1 (centres undefined) | – | inactive |
| C1CC(COCC2CO2)CCC1COCC1CO1 (centres undefined) | – | inactive |
| CCCCCCCCCCC(=O)O | – | inactive |
| O=C1OCc2ccccc21 | – | inactive |
| CC1(C)C(=O)N(CO)C(=O)N1CO | – | inactive |
| CCCC(c1cc(C(C)(C)C)c(O)cc1C)c1cc(C(C)(C)C)c(O)cc1C | – | 24.6 µM (active) |
| O=C(O)CNCC(=O)O | -7.14% [at 8.38 µM] (inactive) | – |
| CCCS(=O)c1ccc2nc(NC(=O)OC)[nH]c2c1 (centres undefined) | – | inactive |
| O=C(OCc1ccccc1)C(=O)OCc1ccccc1 | – | inactive |
| C/C=C(\C)C#N | – | inactive |
| Cl[Si](Cl)(c1ccccc1)c1ccccc1 | – | inactive |
| N=C(N)c1ccc(OCCCOc2ccc(C(=N)N)cc2)cc1 | – | inactive |
| COC(=O)C(C)O (centres undefined) | – | inactive |
| CCc1nccnc1CC | -10.9% [at 18.9 µM] (inactive) | – |
| CO[Si](CCCNc1ccccc1)(OC)OC | – | inactive |
| CCCCCCCCCCCCCCCCOS(=O)(=O)O | – | inactive |
| CC(C)(c1ccc(Oc2ccc3c(c2)C(=O)OC3=O)cc1)c1ccc(Oc2ccc3c(c2)C(=O)OC3=O)cc1 | – | inactive |

From PubChem BioAssay (Tox21)
